Sampled rows, rich in hits. Any-hit rate of the full collection: about 7.9%.
HT1080 IDH1KD tx – qHTS for induction of synthetic lethality in tumor cells producing 2HG: qHTS for the HT-1080-IDH1KD cell line; HT-1080 IDH1 knockdown viability, ATP luminescence, 48 h; Potency, µM (highest dose often 46.1 µM), inactives show at the highest dose activity, negative = toxicity, hits mostly cytotoxic; 360,000 compounds, 2% hits;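 further: 0% = DMSO wells and -100% = cell-free medium wells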
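CellTiter-Glo luminescence after 48 h compound exposure at 37 degrees C of IDH1-knockdown HT-1080 cells in 5% FBS RPMI. %Activity scaled between DMSO wells and cell-free media wells, with curves fitted and assigned curve classes.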
MCF10A rereplic – A quantitative high throughput screen for small molecules that induce DNA re-replication in MCF 10a normal breast cells; MCF 10A DNA re-replication, Hoechst nuclear intensity, 48 h; Potency, µM (doses to about 46.1 µM), without a hit: at the top dose activity, positive = re-replication, hits mostly activators; 350,000 compounds, 2.9% hits; further: % of control where 0% means no effect; nearly all actives have a fitted effect of over 50% in size
SW480 rereplic – A quantitative high throughput screen for small molecules that induce DNA re-replication in SW480 colon adenocarcinoma cells; SW480 DNA re-replication, Hoechst DNA content imaging, 48 h; Potency, µM (highest dose often 46.1 µM), for inactives: at the highest dose re-replication activation, actives largely listed as activators; 340,000 compounds, 1.8% hits; AID 624297, 2012; further: % of control where 0% means no effect; nearly all actives have a fitted effect of over 55% in size
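DNA re-replication was detected as more nuclei of elevated Hoechst intensity after 48 hr exposure to compound (23 nL pinned per well of 250 cells).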
KB-V1 MDR tox – qHTS assay for MDR1-selective chemotherapeutics: Primary screen using the drug-selected MDR subline cells KB-V1 | Potency, µM (highest dose often 46.1 µM), actives largely listed as cytotoxic | KB-V1 MDR cells viability, CellTiter-Glo, 72 h | 400,000 compounds, 3.4% hits; further: on the % scale 0 is the no-effect control and ±100 the full control effect; nearly all actives have a fitted effect of over 60% in size
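In this primary screen, KB-V1 cells overexpressing P-gp are incubated with library compounds (lowest to highest concentration) for 72 h at 37 degrees C before a luminescent ATP viability read.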
HT1080NT lethal – qHTS for induction of synthetic lethality in tumor cells producing 2HG: qHTS for the HT-1080-NT fibrosarcoma cell line. HT-1080-NT fibrosarcoma viability, CellTiter-Glo ATP luminescence, 48 h. Potency, µM (top dose mostly 46.1 µM), for the others: at the top dose activity, negative = less viability, hits mostly cytotoxic. 360,000 compounds, 1.6% hits;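 further: NT is the 2HG producing partner of a matched IDH1 knockdown line; 0% = DMSO-treated cells and -100% = media-only wells without cells; nearly all actives have a fitted effect of over 55% in size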
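Luminescent CellTiter-Glo readout after 48 hours of compound exposure at 37 degrees C defined viability of HT-1080-NT cells. Activity was normalized to DMSO wells and cell-free media wells; concentration-response curves were fitted and assigned curve classes.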
KB-3-1 tox – qHTS assay for MDR1-selective chemotherapeutics: Primary screen using the parental adenocarcinoma cell KB-3-1. Potency, µM (series often up to 46.1 µM), actives largely listed as cytotoxic. 400,000 compounds, 1.4% hits. KB-3-1 viability, CellTiter-Glo ATP luminescence, 72 h; further: on the % scale 0 is the no-effect control and ±100 the full control effect; nearly all actives have a fitted effect of over 60% in size
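Screening of KB-3-1 cells (DMEM, 10% FBS, phenol-red free) ran from lowest to highest compound concentration; after 72 h at 37 °C viability was read luminescently and curves fitted.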
Numbers without * were called inactive; i = inactive; ? = inconclusive; nt = not tested or not shown; ! = a repeat was not active; [ ] = another dose, or the depositor's remark. The call rests on the fitted dose curve; in most records, active means well fitted curve in the direction sought with a large enough effect; inconclusive means small, poorly fitted or top-dose-only effect, or another doubt; inactive means no such curve, though single readings can be large; an effect the other way counts as inactive or inconclusive. Potency means the concentration at half of the fitted maximal effect.

SMILES	HT1080 IDH1KD tx	MCF10A rereplic	SW480 rereplic	KB-V1 MDR tox	HT1080NT lethal	KB-3-1 tox
O=S(=O)(NC(=NC1CCCCC1)c1ccccc1)c1ccc(F)cc1	9%	-3%	4%	i	11%	i
Clc1ccccc1OCCCCN1CCNCC1	-1%	21µM*	-44%	i	-21%	i
COc1ccc(CC(=O)NCc2ccc(-n3cccc3)cc2)cc1OC	1.8µM*	5.8µM*	5.2µM*	8.2µM*	4.6µM*	4.1µM*
CN1CCc2cccc3c2[C@@H]1Cc1ccc(O)c(O)c1-3	23µM*	?	3.7µM*	?	23µM*	?
CC(C)Cn1nc(C(=O)OCC(=O)NCC(F)(F)F)c2ccccc2c1=O	12%	0%	1%	i	4%	i
Cc1ccc(OCC(=O)N(Cc2ccc(N(C)C)cc2)C2CCS(=O)(=O)C2)cc1 (stereo unspecified)	11%	-1%	7%	i	-1%	i
COc1ccc(S(=O)(=O)N2CCc3ccccc32)cc1C(=O)N1CCN(C=O)CC1	-6%	-1%	-22%	i	-7%	i
CCOC(CNC(=O)c1ccc2c(c1)nc(C)n2-c1cccc(F)c1)OCC	-4%	-5%	-2%	21µM*	7%	i
O=C(/C(=N\Nc1ccc([N+](=O)[O-])cc1)Sc1nnnn1-c1ccccc1)c1ccccc1	23µM*	?	6%	16µM*	?	i
CCn1c2ccccc2c2cc(NC(=O)COc3ccc(OC)cc3)ccc21	12%	0%	-11%	i	?	i
O=C(OCCCOc1ccc(F)cc1)c1ccc(O)cc1O	-2%	?	0%	i	1%	i
Cc1[nH]c2ccccc2c1C(=O)COC(=O)C1CC(=O)N(Cc2ccccc2)C1 (stereo unspecified)	3%	0%	-1%	i	3%	i
COc1cccc(C(=O)C(=O)c2cccc(OC)c2OC)c1OC	3%	1%	-7%	i	1%	i
CCCOc1ccccc1C1NC(=O)NC(C)=C1C(=O)OCc1ccccc1 (stereo unspecified)	?	-2%	0%	21µM*	?	i
CCCSc1nnc2n(-c3cccc(C)c3)c(=O)c3c4c(sc3n12)CCCC4	nt	nt	nt	23µM*	nt	?
O=C(Cc1cccc2ccccc12)NC(NC(=S)Nc1ccccc1Cl)C(Cl)(Cl)Cl (stereo unspecified)	-27%	?	-3%	?	-16%	i
COc1ccc(/C=C/c2ccccn2)cc1	nt	nt	nt	i	nt	23µM*
Cc1cccc(-c2nc3ccccc3c(=O)n2NC(=O)c2ccc([N+](=O)[O-])c(C)c2)c1	16%	-2%	-3%	?	10%	i
Cc1nnc2sc(-c3ccc(-c4ccc(Cl)c(C(F)(F)F)c4)o3)nn12	3%	7%	-7%	15µM*	2%	i
COc1ccc(-c2cc(C(F)(F)F)nc(N3CCOCC3)n2)cc1OC	2%	?	12%	?	1%	i
CN(C)NC1CC(=O)N(c2ccccc2)C1=O (stereo unspecified)	-1%	0%	-45%	i	-3%	i
CCCC[C@H]1COCCS(=O)(=O)N1Cc1ccc(C)cc1	-6%	-1%	-5%	16µM*	-2%	16µM*
COc1ccc(C(=O)/C=C/NCc2ccc(C)cc2)cc1	3%	13µM*	21µM*	i	-19%	i
Cc1cc(-c2ccc(N3CCOCC3)cc2)nc2ccccc12	6%	21µM*	?	i	4%	i
COc1ccc(/C=N/NC(=O)CNC(=O)COc2ccccc2)cc1	27%	-12%	-1%	i	25%	i
SMILES	HT1080 IDH1KD tx	MCF10A rereplic	SW480 rereplic	KB-V1 MDR tox	HT1080NT lethal	KB-3-1 tox
CCOC(=O)C1(C)Oc2ccccc2C(C(=O)OC)=C1C(=O)OC (stereo unspecified)	1%	?	0%	i	8%	i
CN(C)S(=O)(=O)c1cccc(NC(=O)COC(=O)c2cc3ccccc3oc2=O)c1	2%	2%	6%	i	2%	i
Cn1nnnc1SCCOc1ccc(C#N)cc1	8%	0%	-9%	i	19%	i
COc1cc2c(cc1OC)C(=O)N1[C@H]3c4cc(C)ccc4OC[C@@H]3[C@H](c3ccccc3)[C@]1(C)C(=O)N2	16µM*	15µM*	13µM*	?	?	?
CCOC(=O)Cc1[nH]nc2c1C(Cc1ccccc1)C(C#N)=C(N)O2 (stereo unspecified)	-5%	15%	5%	i	-10%	i
Cc1cccc(C)c1NC(=O)CSc1nnc(Cn2nnc(-c3ccccc3)n2)n1-c1ccccc1	2%	9%	0%	8.2µM*	-2%	i
COc1ccc(N=C2SC(CC(=O)Nc3ccccc3)C(=O)N2Cc2ccccn2)cc1 (stereo unspecified)	-8%	2%	?	?	-27%	i
CCOc1ccccc1NC(=O)C(OC(=O)c1ccc(N(C)C)cc1)c1ccccc1 (stereo unspecified)	3%	-7%	-96%	9.2µM*	12%	i
CC(C)N1C(=O)c2ccccc2C1C(=O)NC1CCCCCC1 (stereo unspecified)	2%	-1%	1%	i	0%[9.24 µM]	i
CCOc1ccc2nc(N(CCN(C)C)C(=O)c3cc4ccccc4cc3OC)sc2c1	-11%	2%	116%	?	-2%	?
CCn1cc(C(=O)NCc2ccco2)c(=O)c2cc(F)c(N3CCN(C(=O)c4ccco4)CC3)cc21	-17%	13µM*	-2%	i	-12%	i
Cc1ccc(C)c(N(C(=O)Cc2cccs2)C(C(=O)NC2CCCC2)c2ccc(C)o2)c1 (stereo unspecified)	6%	7%	0%	?	-2%	i
Cc1nn(C(C)C)c(C)c1CN1CCC(C(=O)Nc2cccc(-c3cccc(F)c3)c2)CC1	21µM*	?	100%	?	15µM*	?
Cc1cn([C@H]2C[C@H](O)[C@@H](/C=C/C(=O)NCC(c3ccccc3)c3ccccc3)O2)c(=O)[nH]c1=O	2%	nt	nt	i	0%	i
CC(C)[C@H](NC(=O)OC(C)(C)C)c1nnc(S(=O)(=O)Cc2c(F)cccc2Cl)o1	4µM*	9.2µM*	20%	?	6.3µM*	i
O=C(CCCN1CCC(O)(c2ccc(Cl)cc2)CC1)c1ccc(F)cc1	13%	21µM*!	-66%	?	6%	i
